Only a selection was taken, and hits are over-represented in it overall.
RE007 growth inh – less growth of the S. pombe RE007 Vpr strain; S. pombe RE007 Vpr strain, BacTiter-Glo ATP luminescence, 24 h; Potency, µM (series often up to 92.2 µM), for the others: top-dose activity change, negative = less growth, actives largely listed as inhibitors; 360,000 tested, 0.21% active; active means well fitted falling curve with a large enough effect; inconclusive means small, poorly fitted or top-dose-only effect; inactive means no such curve, though single readings can be large or run the other way; further: potency means the concentration at half of the fitted maximal effect; on the % scale 0 is the no-effect control and ±100 the full control effect; nearly all actives have a fitted effect of over 50% in size
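Fission yeast strain RE007, carrying one chromosomally integrated HIV-1 vpr copy, was seeded at OD 0.01 in PMG+AL medium with 23 nL pinned compound. After 24 h at 30 °C and 99% humidity, viability was read by BacTiter-Glo luminescence.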
LmPK inhibitor – LmPK (Leishmania mexicana) enzyme inhibition. purified LmPK, Kinase-Glo ATP luminescence, 1 h. Potency, µM (top dose mostly 57.5 µM), for the others: at the top dose activity change, negative = inhibition, usual class: inhibitors. 290,000 tested, 0.37% active. AID 1721. Q27686; further: potency means the concentration at half of the fitted maximal effect; on the % scale 0 is the no-effect control and ±100 the full control effect
Target sequence (Q27686 whole entry, looked up): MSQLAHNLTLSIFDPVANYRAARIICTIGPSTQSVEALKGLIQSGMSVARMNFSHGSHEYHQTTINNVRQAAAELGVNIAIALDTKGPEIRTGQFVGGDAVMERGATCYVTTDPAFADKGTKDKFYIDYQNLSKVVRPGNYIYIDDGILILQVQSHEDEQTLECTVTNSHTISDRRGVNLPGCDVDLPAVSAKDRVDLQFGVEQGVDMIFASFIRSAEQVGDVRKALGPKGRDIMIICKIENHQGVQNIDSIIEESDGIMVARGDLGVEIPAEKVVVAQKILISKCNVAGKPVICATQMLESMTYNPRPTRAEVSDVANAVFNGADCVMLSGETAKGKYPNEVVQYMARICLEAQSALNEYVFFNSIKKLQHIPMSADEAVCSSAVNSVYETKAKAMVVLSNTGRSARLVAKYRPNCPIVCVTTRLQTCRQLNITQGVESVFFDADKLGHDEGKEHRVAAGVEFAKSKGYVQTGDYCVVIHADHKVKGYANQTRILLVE
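In 50 mM imidazole pH 7.2 with 7 mM MgCl2, LmPK (0.1 nM) turned over PEP (0.5 mM) and ADP (0.1 mM) for 1 h at room temperature. Luciferase read-out of ATP.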
TbPYK inhibitor – T. brucei pyruvate kinase inhibition. Q57TT1. TbPYK enzyme, Kinase-Glo Plus ATP luminescence, 45 min. 410,000 tested, 0.12% active. Potency, µM (titrated, usually from 76.8 µM), without a hit: at the highest dose activity, negative = inhibition, usual class: inhibitors. AID 624173; further: potency means the concentration at half of the fitted maximal effect; on the % scale 0 is the no-effect control and ±100 the full control effect; nearly all actives have a fitted effect of over 50% in size
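T. brucei PYK with substrate was exposed to pin-transferred compounds across a concentration series, then started with 130 uM ADP (final). After 45 min at room temperature, Kinase-Glo Plus luminescence was read, normalized and curve-fitted.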
Giardia FBPA inh – blocks Giardia fructose-bisphosphate aldolase activity; A8B2U2; purified Giardia FBPA; Potency, µM (doses to about 59.6 µM), inactives show top-dose activity, negative = inhibition, actives largely listed as inhibitors; 290,000 tested, 0.71% active; further: potency means the concentration at half of the fitted maximal effect; on the % scale 0 is the no-effect control and ±100 the full control effect; nearly all actives have a fitted effect of over 55% in size
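Giardia FBPA (40 nM reagent) was preincubated 10 min at RT with compound (up to 57.5 uM final), then substrate plus GAPDH/TPI/NAD/arsenate coupling system with diaphorase/resazurin was added; resorufin fluorescence (525/598 nm) was read after 20 min.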
Shiga inhibitor – blocks Shiga toxin action in Vero cells; Vero cells, Shiga toxin protein synthesis inhibition reporter; inhibition, % at 38.7 µM; 290,000 tested, 9.2% active; in the data active means inhibition mostly above about 28%, no sharp cut-off; inactive means mostly below about 43%; further: 0% is about no effect
Cycloheximide cs – counter-screen for Shiga toxin inhibitors: cycloheximide protein synthesis inhibition | max response, % | cell reporter, cycloheximide protein synthesis inhibition counterscreen | 300,000 tested, 12% active | AID 2314; in the data active means max response mostly above about 13%, no sharp cut-off; inactive means mostly below about 14%; further: read at 38.3 µM for the half of the compounds with a filed dose; 0% is about no effect
Numbers without * were called inactive; ? = inconclusive; · = no result shown; [ ] = another dose, or the depositor's remark. Unless noted, the call rests on the fitted dose curve; in most records, active means well fitted curve in the direction sought with a large enough effect; inconclusive means small, poorly fitted or top-dose-only effect, or another doubt; inactive means no such curve, though single readings can be large; an effect the other way counts as inactive or inconclusive.

SMILES	RE007 growth inh	LmPK inhibitor	TbPYK inhibitor	Giardia FBPA inh	Shiga inhibitor	Cycloheximide cs
O=C(CCSc1nc2ccccc2o1)N1CCOCC1	-15%	1%	-2%	0%	56*	32*
Cc1cc(C(=O)c2cnc(/N=C/N(C)C)s2)cc(C)c1O	4%	3%	1%	1%	-5	2
CCCN(Cc1ccccc1)C(=S)Nc1ccc(F)cc1	13%	-2%	-6%	-3%	-4	-2
COc1cccc(CNC(=O)CN2C(=O)CSc3c2c(C)nn3-c2ccccc2)c1OC	·	·	2%	·	·	·
CC1=C/C(=N\OS(=O)(=O)c2ccccc2)C(C)=CC1=O	35µM*	-4%	4%	7.9µM*	18	8.3*
CN1C(=O)C2(Oc3ccccc3C3CC(c4ccccc4)=NN32)c2ccccc21 (centres undefined)	-21%	-4%	-25%	-20%	78*	28*
COc1ccc(C(=O)Nc2ccccc2C(=O)N/N=C/c2ccccn2)cc1OC	?	?	-10%	?	45*	34*
CCOC(=O)Cc1c(C)c2c(O)cc(O)cc2oc1=O	4%	-2%	-8%	-4%	24	0
COc1ccc(C(=O)Nc2ccccc2C(=O)NC(C)C)cc1OC	11%	4%	-17%	1%	6	8
COc1ccc(NC(=O)N2CCCC(c3nc(-c4ccc(C(C)C)cc4)no3)C2)cc1 (centres undefined)	0%	0%	-9%	-1%	21	32*
CCc1ccc(S(=O)(=O)c2cn(Cc3ccccc3F)c3cc(OC)c(OC)cc3c2=O)cc1	·	·	-8%	·	·	·
COc1ccc(N2CCN(c3cnc4ccccc4n3)CC2)cc1	5%	-1%	-9%	3%	70*	37*
COc1ccccc1C(=O)NNC(=O)c1cccc(Br)c1	-16%	-2%	2%	-16%	·	35*
Cc1ccn2c(C=O)c(-c3ccc(F)cc3)c(C=O)c2c1	-3%	4%	-4%	-13%	47	28*
CN(C)/C=C/C(=O)c1cccc(Cl)c1	?	-1%	-4%	14%	15	17*
O=C(CCn1cnc2ccccc21)N/N=C/c1ccccc1O	-6%	-1%	4%	-23%	60*	24*
O=C(CN1CCN(S(=O)(=O)c2ccc(F)cc2)CC1)Nc1ccc(F)cc1F	-7%	-1%	-2%	9%	37*	60*
COc1cccc(-c2nnc(-c3ccccc3NC(=O)c3ccc(F)cc3F)o2)c1	·	·	4%	·	·	·
CSC(=NC#N)N1CCN(c2ccc(Cl)cc2)CC1	11%	1%	1%	6%	47*	28*
N#C/C(=C\c1ccc(N2CCCC2)c([N+](=O)[O-])c1)c1nc2ccccc2[nH]1	17%[3.69 µM]	-1%	·	-4%	112*	50*
O=C(Nc1cccc(Cl)c1)c1c(O)c2c(n(Cc3ccco3)c1=O)CCCC2	7%	12%	1%	13%	57	31*
Cc1ccnc(NC(=O)CNC(=O)c2sc3ccccc3c2Cl)c1	22%	·	8%	·	·	·
COc1cc2c3c(c1)c(C1=NC(=S)NC1=O)c(O)n3C(C)(C)C=C2C	2%	-2%	4%	-2%	-12	21*
O=C1CCC(=O)N1OCCCOc1ccccc1	-7%[3.69 µM]	-8%	·	0%	-5	-1
COCCNc1nc(-c2cccc(OC)c2)nc2ccccc12	·	·	·	-15%	·	·
Cc1csc(SCC(=O)Nc2ccccc2)n1	-12%	-1%	-2%	-6%	66*	11*
O=[N+]([O-])c1ccc(NN=Cc2cccc([N+](=O)[O-])c2)cc1	1%	·	2%	·	·	·
COc1cc(SC)ccc1C(=O)N(C)Cc1ccccc1	21%	0%	3%	1%	28	22*
COc1cc(C)ccc1OCCCOc1ccccc1Cl	-19%	-8%	-1%	·	93*	51*
COc1cccc(/C=N/N2C(=O)CSC2=S)c1O	5%	-13%	?	-19%	45*	32*

Screening results deposited in PubChem by National Center for Advancing Translational Sciences (NCATS).
